GalR3 antagonist: blocks the human galanin receptor 3; actives 0.44% (n = 360,000); HEK293 GalR3-CNG cAMP membrane potential fluorescence; galR3 body fused to GalR1 C-terminus; O60755; inhibition, % at 3 µM; AID 651719;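 active means inhibition above the screen-wide average plus 3 SD, cut at about 13% in these data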;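 further: forskolin and galanin both at EC90 stimulate the cells; cAMP rise reported by CNG channel membrane potential dye signal; 0% = forskolin plus galanin with DMSO and 100% = forskolin alone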
Target sequence (O60755 1-299 limits assumed): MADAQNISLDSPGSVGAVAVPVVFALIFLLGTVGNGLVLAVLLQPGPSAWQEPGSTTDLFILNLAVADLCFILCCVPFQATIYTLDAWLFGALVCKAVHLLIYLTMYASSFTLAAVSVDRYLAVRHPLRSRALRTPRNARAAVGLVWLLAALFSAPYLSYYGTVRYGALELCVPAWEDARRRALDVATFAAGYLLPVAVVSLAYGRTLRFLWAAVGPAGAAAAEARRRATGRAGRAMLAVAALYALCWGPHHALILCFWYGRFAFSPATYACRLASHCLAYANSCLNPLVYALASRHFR
FXN GAA850 act: activators of GAA850 frataxin (FXN) promoter. HEK293 lucGAA850 FXN promoter luciferase reporter, 24 h; percent of 10 µM SAHA response. activation, % at 6 µM. actives 0.56% (n = 360,000);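 active means activation above the average of all compounds screened plus 3 SD, cutoff fixed separately per campaign, cut at about 7.5% in these data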;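 further: 0% = DMSO wells and 100% = 10 µM SAHA wells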
COUP-TFII inh: blocks human COUP-TFII nuclear receptor | inhibition, % at 8.6 µM | AID 686940 | HEK293T NGFI-A luciferase reporter, luminescence | actives 0.7% (n = 370,000) | P24468;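 active means inhibition above a per-plate cutoff, mean inhibition of test wells between control levels plus 3 SD, cut at about 38% in these data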;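 further: cells cotransfected with COUP-TFII expression vector driving the NGFI-A reporter; 0% = median of COUP-TF2 test wells and 100% = reporter-only cells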
Cardio protect: protects H9c2 cardiomyocytes from peroxide injury | AID 588492 | protection from H2O2 cell death, % at 20 µM | actives 0.63% (n = 360,000) | H2O2 injury protection, ATPLite, 2 h;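 active means compounds giving at least 50% protection of heart cells from peroxide-induced death in the single-dose screen, raw or plate-pattern-corrected value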;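 further: 0% = DMSO wells with peroxide and 100% = DMSO wells without peroxide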
SMARCA2 act: SMARCA2 function activation, primary screen. MG213 cells, MMTV-luciferase reporter, dexamethasone, overnight. activation, % at 9.1 µM. actives 1% (n = 370,000). AID 652017; in the data active means activation above about 7.8%;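 further: 0% = vehicle wells and 100% = reference activator wells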
Gli-Sufu antag: Gli-Sufu pathway antagonism; actives 0.74% (n = 340,000); Sufu-KO-LIGHT fibroblasts, Gli luciferase reporter luminescence; inhibition, % at 5 µM; AID 588413;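 active means inhibition above about 55%, limit read from the data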;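 further: 0% = DMSO-treated cells and 100% = wells with medium but no cells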
* marks the source's active call; other numbers are inactive results; . = no result shown. Hits are enriched below; roughly 3.4% of the tested compounds scored in any of these assays.

SMILES | GalR3 antagonist | FXN GAA850 act | COUP-TFII inh | Cardio protect | SMARCA2 act | Gli-Sufu antag
COc1cccc(-c2cnc3c(NC=O)cc(-c4cc(C)c(O)c(C)c4)cn23)c1 | -6 | -4 | -35 | 67* | 2 | .
Cc1ccc(-n2ncc3c(SCc4cccc(C)c4)ncnc32)cc1 | 1 | 3 | -20 | -12 | 3 | -56
CN(C)c1ccc(C(C(=O)NCc2ccccc2)N(Cc2cccnc2)C(=O)c2snc(C(N)=O)c2N)cc1 (stereo not drawn) | -7 | -8 | 13 | 61* | 2 | -7
O=C(N/N=C/c1cccnc1)c1cc(-c2ccccc2Cl)nc2ccccc12 | -1 | -1 | 12 | 14 | -3 | 4
COc1cccc(/C=N\N2CCN(c3ccc(C)cc3)CC2)c1O | . | . | -13 | . | -1 | .
COc1ccc(CCNC(=O)c2cc3c(C)nccc3[nH]c2=O)cc1OC | -1 | 2 | 1 | 76* | -6 | .
CCCCCCn1c(C)nc2c(c1=O)c1nc3ccccc3nc1n2/N=C/c1ccco1 | -6 | 2 | 5 | 90* | -2 | 8
COc1ccc(-c2cc(-c3nnc(COC(=O)c4ccc(O)cc4)o3)c3ccccc3n2)cc1OC | -2 | 1 | 2 | 38 | -4 | 3
CCOCc1c(C(=O)NC2=Nc3ccccc3NC(CC)=C2C(=O)OCC)oc2ccccc12 | -7 | -8 | 8 | 68* | -1 | 36
O=C(Nc1ccc(Oc2ccccc2)cc1)C1CCN(c2c3c(nc4ncnn24)CCC3)CC1 | -6 | -3 | 22 | -16 | -1 | 70*
COc1ccc(C(=O)COC(=O)Cn2cnc3ccccc3c2=O)c(OC)c1 | -1 | -1 | 2 | 4 | -3 | -2
Cc1ccc(S(=O)(=O)N2CCOCC2)cc1NC(=O)c1cc(-c2ccccn2)nc2ccccc12 | 0 | -1 | -12 | 9 | -4 | 9
CCC(c1nnnn1-c1ccc2c(c1)OCCO2)N1CCc2ccccc2C1 (stereo not drawn) | -7 | . | -15 | . | 0 | .
CCOC(=O)N1CCN(C(=O)c2ccc3nc(N4CCCCC4)sc3c2)CC1 | -3 | 4 | 3 | 4 | 2 | -10
C=C(C)Cn1c(N(CCO)Cc2ccccc2)nc2c1c(=O)[nH]c(=O)n2C | 1 | 0 | -1 | 9 | -1 | -8
CCCC[C@H]1C2CC(OC(=O)Nc3ccc(C)cc3)C(C2)[C@H]2CCCCN21 (stereo partly drawn) | . | . | -17 | . | -3 | .
N#C/C(=C\c1ccc(O)c(O)c1)S(=O)(=O)c1ccccc1 | -2 | 2 | 8 | 51* | -1 | 5
Cc1oc2c(O)c(O)ccc2c(=O)c1-c1cnn(-c2ccccc2)c1 | 0 | 6 | -4 | 87* | -6 | 11
O=C(Cc1ccccc1)Nc1cccc(-c2nc3ncccc3o2)c1 | -1 | 1 | -17 | 6 | -2 | -18
COc1cccc(Nc2nc(-c3sc(N)nc3C)cs2)c1 | -5 | 0 | 3 | 63* | 7 | -19
CC(=O)c1cccc(NC(=O)C23CC4CC(C2)CC(n2cncn2)(C4)C3)c1 | 9 | 0 | 6 | 17 | -3 | 10
CCOC(=O)N1CCN(C(=O)C[C@H]2C[C@@]3(C(=O)OCC)CCCC4=C3N(CCC4)C2=O)CC1 | . | . | -9 | . | -3 | .
COc1cc(NC(=O)c2cc([N+](=O)[O-])ccc2NC(=O)CN2CCN(c3ccccn3)CC2)cc(OC)c1 | 0 | -5 | -10 | 55* | -1 | -5
COc1cccc(/C=N/NC(=O)c2[nH]c(C)c(C(=O)N/N=C/c3cccc(OC)c3)c2C)c1 | 3 | -7 | 9 | 56* | -3 | 9
C(=N/N1CCN(c2ccccc2)CC1)/c1ccco1 | . | . | -26 | . | 1 | .
COc1ccccc1OCC(=O)Nc1sc2c(c1C(=O)NCC1CCCO1)CCC2 (stereo not drawn) | -5 | 3 | 0 | 64* | -3 | 11
COc1ccc(/C=N/NC(=O)c2ccc(COc3cccc4cccnc34)cc2)cc1OC | -5 | 1 | 8 | 54* | -1 | 9
COC(=O)[C@]12C[C@H](CC(=O)NCCc3ccccc3OC)C(=O)N(Cc3cccc4ccccc34)C1=C[C@H](C(C)(C)C)O[C@@H]2C | . | . | 14 | . | -3 | .

Screening results deposited in PubChem BioAssay by several laboratories.
